Shown are actives, neighbours in structure and some others; about 3.4% of the full set was active somewhere.
sPLA2-III inh – Inhibits HGIII-sPLA2 liposome hydrolysis, primary screen. QFRET BODIPY PC-A2 liposome hydrolysis, fluorescence. Q9NZ20. AID 743126. inhibition, % at 12.2 µM. 370,000 compounds, 0.56% hits;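 active = inhibition above mean plus 3 SD of compounds lying within the high and low control bounds, cut at about 19% in these data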;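 also: 0% = median of test compound wells and 100% = no enzyme DMSO wells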
PLCg1 inh – blocks human PLC-gamma1 enzyme activity | P19174 | purified PLC-gamma1, fluorogenic substrate, fluorescence | inhibition, % at 12.2 µM | 370,000 compounds, 0.84% hits; in the data active = inhibition above about 9.5%
ADAM10 inh – inhibitors of human ADAM10. O14672. recombinant ADAM10, EDANS/DABCYL FRET peptide cleavage, 3 h. inhibition, % at 7 µM. 370,000 compounds, 0.62% hits. AID 720582;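 active = inhibition above a per-campaign cutoff equal to the mean of compounds falling between control-based bounds plus 3 SD, cut at about 20% in these data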;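 also: 0% = DMSO wells while the 100% control is not disclosed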
PLC-beta3 inh – inhibitors of human phospholipase C beta3; inhibition, % at 12.2 µM; 370,000 compounds, 0.18% hits; AID 720704; Q01970; Purified PLC-beta3, fluorogenic substrate, fluorescence; in the data active = inhibition above about 11%;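 also: 0% = median of compound wells on plate and 100% = full blocker control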
proKLK7 act – activates the human kallikrein-7 zymogen | P49862 | purified proKLK7, EDANS-DABCYL substrate fluorescence; 100% is mature enzyme control, 0% vehicle | activation, % at 7 µM | 370,000 compounds, 0.9% hits | AID 652039;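 active = activation above the mean of all tested compounds plus 3 SD, computed per campaign excluding outliers beyond control limits, cut at about 13% in these data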
ADAM17 inh – inhibits human ADAM17 | P78536 | recombinant ADAM17, EDANS/DABCYL FRET peptide cleavage | inhibition, % at 6.95 µM | 370,000 compounds, 0.83% hits;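 active = inhibition above the mean of compounds lying between control limits plus 3 SD, set per campaign, cut at about 8.5% in these data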;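 also: 0% = DMSO-only wells as the low control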
Target sequence (P78536 215-824 limits assumed): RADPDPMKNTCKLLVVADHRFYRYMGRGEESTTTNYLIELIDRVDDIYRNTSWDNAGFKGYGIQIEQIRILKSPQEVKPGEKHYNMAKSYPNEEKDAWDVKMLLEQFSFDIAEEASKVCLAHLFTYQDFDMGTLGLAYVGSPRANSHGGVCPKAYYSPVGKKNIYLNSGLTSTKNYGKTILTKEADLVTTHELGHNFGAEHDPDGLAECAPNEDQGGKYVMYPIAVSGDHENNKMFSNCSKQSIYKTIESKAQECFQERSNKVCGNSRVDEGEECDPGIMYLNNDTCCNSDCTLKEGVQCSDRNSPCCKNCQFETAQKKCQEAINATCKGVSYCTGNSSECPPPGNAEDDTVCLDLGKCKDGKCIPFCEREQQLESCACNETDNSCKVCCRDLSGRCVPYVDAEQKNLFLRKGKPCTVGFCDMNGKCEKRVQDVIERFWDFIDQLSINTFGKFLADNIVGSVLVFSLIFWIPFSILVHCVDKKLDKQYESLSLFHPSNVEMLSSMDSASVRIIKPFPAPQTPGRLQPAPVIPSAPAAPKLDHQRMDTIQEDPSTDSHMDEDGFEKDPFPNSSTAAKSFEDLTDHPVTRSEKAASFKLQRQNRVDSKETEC
Numbers without * were called inactive; i = inactive; . = no result shown.

SMILES | sPLA2-III inh | PLCg1 inh | ADAM10 inh | PLC-beta3 inh | proKLK7 act | ADAM17 inh
Cc1cccc(NC(=O)n2ccc3ccc(-c4ccc5cc[nH]c5c4)cc32)c1 | -11 | -142 | -118 | -195 | -4 | -44
Cc1c(CCC(=O)O)c(=O)oc2cc3occ(C(C)(C)C)c3cc12 | 2 | -83 | -168 | -118 | 7 | -65
COc1ccccc1C(C)Nc1ccc(S(=O)(=O)N2CCN(C)CC2)cc1[N+](=O)[O-] (stereo not drawn) | -16 | 7 | -5 | -3 | 0 | 2
COC(=O)[C@]12C[C@H](CC(=O)NCc3ccc(OC)c(OC)c3)C(=O)N(Cc3ccccc3)C1=C[C@H](C1CCCC1)O[C@@H]2C | -5 | -2 | -2 | 0 | 1 | 1
CCN(CC)CCNC(=O)c1cc2c(-c3ccc(Cl)cc3)nn(C)c2s1 | 6 | -128 | i | -156 | 17* | -184
O=C(/C=C/c1ccc(Cl)cc1)NC(=S)Nc1ccc(C(=O)O)cc1 | 2 | 11* | 5 | 0 | 0 | 2
CC(=O)Nc1ccc(S(=O)(=O)Nc2nc3ccccc3nc2Nc2ccccc2)cc1 | -15 | -31 | -9 | -39 | -1 | -4
Cc1ccc(-n2c3nc(=O)[nH]c(=O)c-3cc3cc([N+](=O)[O-])ccc32)cc1 | 28* | -11 | -29 | -15 | 0 | -10
Cc1cc(NC(c2ccc(Cl)cc2)c2ccc3cccnc3c2O)no1 (stereo not drawn) | 35* | -20 | 12 | -12 | 0 | 1
COc1ccc(CN(C(=O)CSc2nnc(-c3c[nH]c4ccccc34)o2)c2ccc(F)cc2)cc1OC | -27 | 5 | 22* | 4 | 1 | 8
CC(CO)NS(=O)(=O)c1cccc(Cl)c1F (stereo not drawn) | 4 | 1 | -13 | -1 | -1 | -4
Cc1ccccc1Oc1cc(-n2ncc(Cl)c(Cl)c2=O)ncn1 | 21* | 3 | -6 | 8 | 0 | -2
CCN1C(=O)CC(NNC(=O)c2ccccc2)C1=O (stereo not drawn) | -5 | 1 | 7 | -2 | 0 | -2
Oc1ccc(C2C=C(c3ccc(F)cc3)Nc3ncnn32)cc1 (stereo not drawn) | 5 | i | -156 | i | 27* | -59
COc1cccc(/C=N/NC(=O)c2ccc(=O)[nH]n2)c1O | -14 | 1 | -5 | -9 | 0 | -6
CC(C)=CCOc1ccc2ccc(=O)oc2c1 | -3 | -35 | i | -52 | 4 | -187
CCC[C@H]1[C@@H](OC(=O)NCCc2ccccc2)CC[C@@]23CCCN2C(=O)CCC[C@@H]13 | 7 | 1 | -10 | 1 | . | -5
O=C(NCc1ccc(C(=O)N2CCOCC2)cc1)c1cccc(Br)c1 | 0 | 1 | -5 | 0 | 0 | -2
C#CCC1c2ccccc2CCN1CC=C (stereo not drawn) | 0 | -1 | -11 | -1 | 0 | -3
NC(c1ccccc1)c1cccnc1 (stereo not drawn) | 15 | 4 | -14 | -11 | 0 | -8
COc1cc2ccccc2cc1C(=O)O | -3 | -36 | -33 | -39 | 0 | -13
CCCCNS(=O)(=O)c1ccc2nc(SCC(=O)Nc3cccc(F)c3)[nH]c2c1 | -38 | 5 | 15 | 2 | 0 | 8
O=[N+]([O-])c1ccc(N/N=C/c2ccc(O)c(O)c2O)c(S(=O)(=O)N2CCOCC2)c1 | 3 | 11* | 14 | 0 | 0 | 7
Cc1c(C2(O)CCCCC2)[nH]c2ccccc12 | -1 | -8 | -9 | -14 | 1 | -5
CNc1nnc(-c2ccc(N(C)C)cc2)s1 | -4 | i | i | i | 40* | i
SMILES | sPLA2-III inh | PLCg1 inh | ADAM10 inh | PLC-beta3 inh | proKLK7 act | ADAM17 inh
CCOC(=O)[C@@H]1[C@H]2COc3ccc(Br)cc3[C@H]2N2C(=O)N(c3ccc(C(F)(F)F)cc3)C(=O)[C@]12C | 3 | 0 | 24* | -2 | 0 | 5
Cc1ccc(S(=O)(=O)N2CCC(=O)N(CCOCc3ccc(C(F)(F)F)cc3)CC2)cc1 | -24 | 1 | 6 | 3 | 1 | 10*
C=CCN=C1NC(c2ccccc2C(F)(F)F)C(C(=O)OC)=C(C)N1Cc1ccccc1C(F)(F)F (stereo not drawn) | 0 | -1 | -2 | 1 | 0 | 0
CC(C)CC(=NNC(=O)c1ccncc1)c1cc(Cl)ccc1O | 21* | -113 | -7 | -156 | -3 | -4
Cc1c(C)c2c(OCC(=O)N3CCC(C(N)=O)CC3)cc3c(c2oc1=O)CCC(C)(C)O3 | 7 | i | i | i | 32* | i
C1CSC2(N1)C1CC3CC(C1)CC2C3 (stereo not drawn) | 11 | 1 | 12 | 12* | 1 | 5
CC(C)NCC(O)Cn1c2c(c3ccccc31)CCc1c-2cnn1-c1ccccc1 (stereo not drawn) | 21* | i | -405 | i | -26 | -151
CCCOc1ccc(C(=O)NNC(=S)NC(=O)c2cccs2)cc1 | 32* | -2 | 12 | -15 | 0 | 1
Clc1ccc(C2=NNC(=NCc3ccc4c(c3)OCO4)SC2)cc1 | -28 | 0 | 11 | 2 | 0 | 12*
COC(=O)[C@]12C[C@H](CC(=O)NCc3cccc4ccccc34)C(=O)N(CCC3=CCCCC3)C1=C[C@H](COCc1ccccc1)O[C@@H]2C | -4 | 3 | -2 | -1 | 1 | -3
C#CCN(C[C@H]1[C@H](OC(=O)Nc2c(C)noc2C)[C@H](OC(=O)Nc2c(C)noc2C)CN(C(=O)OC(C)C)N1C(=O)OC(C)C)S(=O)(=O)c1ccc(C)cc1 | -18 | 2 | 5 | 8 | 0 | 5
CCC(C)[C@H](NC(=O)N1CCn2c1nc1ccccc12)C(=O)NCCc1ccccc1 (stereo partly drawn) | -11 | 9.9* | 11 | -1 | 0 | 2
C=CCCC1CN(Cc2ccc(OC)cc2)S(=O)(=O)c2c(Oc3ccc(C)cc3)cccc2O1 (stereo not drawn) | -2 | -1 | 2 | 4 | 1 | -1
O=C(C1=C[C@@H](c2ccc(C(F)(F)F)cc2)C[C@@H](OCc2ccc(CO)cc2)O1)N1CCN(Cc2ccc3c(c2)OCO3)CC1 | -21 | 0 | 28* | 1 | 0 | 8
CC(C)(C)c1ccc(-c2nnc3n2N=C(c2ccc(-c4ccccc4)cc2)CS3)cc1 | 0 | -1 | -1 | 2 | 1 | 2
O=C(O)c1ccc2c(c1)C(=O)N(CCC1=CCCCC1)C2=O | 2 | 13* | 9 | -1 | 0 | -4
COc1ccc(NC(=S)NC(NC(=O)c2cccc(C)c2)C(Cl)(Cl)Cl)c([N+](=O)[O-])c1 (stereo not drawn) | -12 | 1 | 21* | 4 | 0 | 7
CCOC(=O)c1cc2sccc2n1CC(=O)OC | -1 | 1 | -5 | 2 | 0 | -3
CCOC(=O)C(C(C)=O)c1nc(C)nc2c1nnn2Cc1ccccc1Cl (stereo not drawn) | 6 | 13* | 6 | 2 | 0 | 0

From PubChem
